Pol eta inh – qHTS for Inhibitors of Polymerase Eta. Potency, µM (top dose mostly 114 µM), for the others: at the top dose activity change, negative = inhibition, actives largely listed as inhibitors. 1.2% of 390,000 active. DNA polymerase eta (Homo sapiens), Q9Y253. recombinant Pol eta, fluorescent DNA replication assay; also: potency is read from the fitted curve at half-maximal effect; % is scaled to controls: 0 for no effect and ±100 for the full control effect
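Pol eta (10 nM) was preincubated with compounds for 15 min at room temperature, after which fluorescent replication substrate (50 nM final) was added to start the reaction. Fluorescence was read kinetically at 0 and 10 min.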
POLI inh – qHTS for Inhibitors of Polymerase Iota; AID 588590, 2011; Pol iota fluorescent replication assay, 10 min; 1% of 390,000 active; Potency, µM (doses to about 115 µM), without a hit: at the highest dose activity, negative = inhibition, actives largely listed as inhibitors; DNA polymerase iota (Homo sapiens), Q9UNA4; also: potency is read from the fitted curve at half-maximal effect
Target sequence (Q9UNA4 whole entry, looked up): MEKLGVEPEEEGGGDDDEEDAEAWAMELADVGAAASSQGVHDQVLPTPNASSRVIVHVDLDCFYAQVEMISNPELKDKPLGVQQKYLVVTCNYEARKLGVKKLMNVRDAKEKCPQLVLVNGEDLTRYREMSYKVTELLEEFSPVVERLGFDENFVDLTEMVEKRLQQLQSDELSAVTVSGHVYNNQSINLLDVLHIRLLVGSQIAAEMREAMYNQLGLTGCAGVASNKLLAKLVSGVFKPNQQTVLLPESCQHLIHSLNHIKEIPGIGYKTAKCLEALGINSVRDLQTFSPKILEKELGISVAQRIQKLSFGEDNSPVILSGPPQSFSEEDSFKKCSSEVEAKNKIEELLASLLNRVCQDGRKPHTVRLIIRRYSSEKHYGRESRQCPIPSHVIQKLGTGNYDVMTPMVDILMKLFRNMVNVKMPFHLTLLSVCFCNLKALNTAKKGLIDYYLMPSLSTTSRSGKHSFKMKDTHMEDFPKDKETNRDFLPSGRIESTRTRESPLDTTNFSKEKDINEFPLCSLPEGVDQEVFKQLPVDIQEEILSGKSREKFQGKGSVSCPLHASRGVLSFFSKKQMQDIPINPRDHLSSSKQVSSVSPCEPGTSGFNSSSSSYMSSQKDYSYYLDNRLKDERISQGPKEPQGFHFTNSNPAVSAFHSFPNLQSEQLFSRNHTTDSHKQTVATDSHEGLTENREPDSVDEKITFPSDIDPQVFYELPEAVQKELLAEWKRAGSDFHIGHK
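Fluorescent replication assay read twice, at 0 min and 10 min after adding 50 nM (final) substrate. Enzyme (10 nM) and compounds were first incubated 15 min at room temperature; enzyme-free buffer wells were negative controls.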
WRN helicase inh – qHTS for Inhibitors of WRN Helicase | WRN helicase unwinding, fluorescent forked duplex, kinetic | 0.46% of 360,000 active | AID 651768, 2012 | Potency, µM (series often up to 114 µM), without a hit: at the top dose activity change, negative = inhibition, actives largely listed as inhibitors | Bifunctional 3'-5' exonuclease/ATP-dependent helicase WRN (Homo sapiens), Q14191; also: potency is read from the fitted curve at half-maximal effect; % is scaled to controls: 0 for no effect and ±100 for the full control effect; nearly all actives have a fitted effect of over 55% in size
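Kinetic red-fluorescence monitoring (525/598 nm) tracks WRN helicase activity after 100 nM fluorophore-quencher forked duplex and 2 mM ATP are added to 20 nM enzyme pretreated 15 min at room temperature with compound.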
PI5P4Ka inh – qHTS for Inhibitors of phosphatidylinositol 5-phosphate 4-kinase (PI5P4K); Phosphatidylinositol 5-phosphate 4-kinase type-2 alpha (Homo sapiens), P48426; PI5P4Kalpha enzyme, ADP-Glo luminescence, 60 min; hits give low values; max response, %; 1.2% of 330,000 active; AID 652105, 2013; active = max response of -50% or lower; inconclusive = between -30% and -50%; inactive = -30% or higher; also: value at the top dose of about 77 µM; % is scaled to controls: 0 for no effect and ±100 for the full control effect
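qHTS, 1536-well: enzyme/substrate mix, compound by pin tool, 5 microM ATP final; RT 60 min; ADP-Glo reagents 1 (45 min) then 2 (30 min); luminescence.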
POLB inh – qHTS Assay for Inhibitors of DNA Polymerase Beta. P06746. Pol beta primer extension/strand displacement, fluorescence kinetic. Potency, µM (top dose mostly 114 µM), for the others: at the top dose activity change, negative = inhibition, usual class: inhibitors. 1.3% of 340,000 active. AID 485314, 2010; also: potency is read from the fitted curve at half-maximal effect; % is scaled to controls: 0 for no effect and ±100 for the full control effect
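Curves were derived by four-parameter Hill fits of normalized qHTS data. The kinetic fluorescent primer-extension read was taken at 0 and 10 min after 50 nM substrate, following a 15 min room-temperature preincubation of 10 nM enzyme with compounds.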
Pol kappa inh – qHTS for Inhibitors of Polymerase Kappa; DNA polymerase kappa (Homo sapiens), Q9UBT6; purified Pol kappa, fluorescent DNA synthesis assay, 10 min; Potency, µM (doses to about 107 µM), inactives show at the top dose activity, negative = inhibition, most hits filed as inhibitors; 0.53% of 400,000 active; also: potency is read from the fitted curve at half-maximal effect; % is scaled to controls: 0 for no effect and ±100 for the full control effect
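10 nM Pol kappa was preincubated with compounds for 15 min at room temperature. Reaction started with 50 nM (final) substrate. Fluorescence read kinetically at 0 and 10 min.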
* hit, by the source's call; ? = inconclusive; . = not tested or not shown; [ ] = dose if it differs, or a comment. Rows were chosen to be rich in hits. Some 2.8% of all compounds tested hit in one or more screens of this group. Unless noted, calls follow the shape of the dose curve; as a rule, active = well fitted curve in the direction sought with a large enough effect; inconclusive = small, poorly fitted or top-dose-only effect, or another doubt; inactive = no such curve, though single readings can be large; an effect the other way counts as inactive or inconclusive.

SMILES | Pol eta inh | POLI inh | WRN helicase inh | PI5P4Ka inh | POLB inh | Pol kappa inh
O=c1/c(=C/c2ccco2)sc2n1CN(c1ccccc1)CN=2 | -11% | ? | -9% | -10 | 2% | -5%
CCOC(=O)C1CCN(C(=O)CCS(=O)(=O)c2ccc3c(c2)CCN3C(=O)CC)CC1 | -8% | 12% | -23% | 5 | -11% | -16%
CC(C)C(=O)Nc1ccc(/C=C2\C=Cc3ccccc32)cc1 | . | 23% | . | . | . | -11%
CC(=O)Nc1ccc(NC(=S)Nc2ccccc2)cc1 | -9% | 10% | -1% | 0 | 14% | -13%
CCOC(=O)c1c2c(n(-c3ccc(OC)cc3)c1C)C(=O)C(=O)c1ccccc1-2 | 3.2µM* | 8.9µM* | -18% | -12 | . | -6%
COc1ccc(-c2ccc(CN3C(C)C(=O)N(Cc4cn(CCC5OCCO5)nn4)CCS3(=O)=O)cc2)cn1 (stereo unspecified) | -5% | . | 2% | 2 | . | .
CC(=O)N(C)c1ccc(N=Cc2c(O)ccc3ccccc23)cc1 | -4% | 71µM* | -2% | 1 | 0% | -6%
CN(Cc1ccco1)C(=O)CSc1nn2c(=O)c(C(C)(C)C)nnc2s1 | 79µM* | ? | -11%[11.6 µM] | -10 | . | -24%
N#CC1=C(N)NC(=S)C(C(N)=O)C1c1ccc([N+](=O)[O-])cc1 (stereo unspecified) | -3% | ? | ? | -56* | 0% | -3%
Nc1ccc2nn(-c3cc([N+](=O)[O-])ccc3O)nc2c1 | 45µM* | 24% | 11% | -29 | 6% | -24%
O=c1cc(NCc2ccco2)[nH]c(=O)n1-c1ccc(Br)cc1 | ? | 50µM* | -9%[11.6 µM] | . | -27% | ?
COc1ccc(N(CC(C)C)S(=O)(=O)c2nnc(NC(=O)c3ccco3)s2)cc1 | 79µM* | ? | 6%[11.6 µM] | ? | 0% | -18%
COC(=O)c1ccc(CNC(=O)C2CCC(=O)N(CCN3CCOCC3)C2)cc1 (stereo unspecified) | -10% | 22% | -34% | -6 | -1% | -5%
NC(=S)NNC(=S)Nc1ccccc1 | 1% | 49% | ? | -70* | -1% | -9%
CSCCC(=O)Nc1cc(S(=O)(=O)N2CCOCC2)ccc1N1CCN(C)CC1 | -6% | 8% | 8% | -9 | -24% | -17%
COc1ccccc1-n1cnnc1SCC(=O)c1c[nH]c2ccccc12 | -10% | 47% | 5% | -56* | -2% | 3%[60.1 µM]
CCC(C)C(CO)NCCCn1cnc(C(=O)Nc2ccc(C)c(C)c2)n1 (stereo unspecified) | -11% | 37% | -6% | -1 | . | 17%
CC1=NN(c2cccc(Cl)c2)C(=O)C1 | -16% | 3.5µM* | -19%[57.1 µM] | 8 | 1% | -20%
O=C(NC(c1ccc(Cl)cc1)c1ccsc1)C1CCN(CCOc2ccc(Cl)cc2)CC1 (stereo unspecified) | . | . | 6% | 19 | . | .
O=C(C[C@@H]1CC[C@@H]2[C@H](COC[C@H](O)CN2CCC(F)(F)F)O1)NCc1ccc2c(c1)OCO2 | . | . | 3% | -2 | . | .
CC(=O)Oc1ccccc1C(=O)Nc1ccccc1 | -14% | ? | . | . | . | -22%
CC[C@H](C)[C@@H]1NC(=O)c2cc([N+](=O)[O-])cc(I)c2NCC[C@@H](C(N)=O)NC(=O)[C@H](CCCN=C(N)N)NC1=O | -10% | 12% | 3% | 0 | 0% | 8%
COc1ccc(/C=N/Nc2ccccc2C(=O)O)cc1Cn1cc([N+](=O)[O-])cn1 | -2% | ? | -18% | ? | -4% | -19%
Cc1ccccc1-n1sc2cc(F)ccc2c1=O | -11% | 82% | 14µM* | -88* | 14% | -8%
CC(OC(=O)Cc1c[nH]c2ccccc12)C(=O)NC1CCCCC1C (stereo unspecified) | 0% | -2% | -2% | -7 | . | 2%
SMILES | Pol eta inh | POLI inh | WRN helicase inh | PI5P4Ka inh | POLB inh | Pol kappa inh
O=C(N/N=C\C=C\c1ccco1)c1cncc(Br)c1 | ? | 20µM* | ? | -53* | ? | 89µM*
O=C(Nc1ccccc1Cl)c1cnccn1 | -4% | -15% | -1% | . | -12% | -9%
COc1ccc(C(=O)Nc2ccccc2C(=O)O)cc1NC(=O)C(c1ccccc1)c1ccccc1 | 89µM* | 7% | -12%[11.6 µM] | ? | ? | -19%
O=S(=O)(c1cccc(-c2n[nH]c(=S)n2-c2ccccc2Cl)c1)N1CCOCC1 | -6% | 76% | -30% | -9 | . | -7%
Cc1cc(-c2ccc(N=Nc3ccc4c(S(=O)(=O)O)cc(S(=O)(=O)O)c(N)c4c3O)c(C)c2)ccc1N=Nc1ccc2c(S(=O)(=O)O)cc(S(=O)(=O)O)c(N)c2c1O | . | . | . | . | . | 1.3µM*
COc1ccc(OC)c(CN2CCN(C(=O)[C@@H](NC(=O)c3cccc(C)c3)C(C)C)CC2)c1 | -11% | 3% | 2% | 0 | . | -7%
COc1cccc(N(CC(=O)NC2CCCC2)C(=O)CCC(=O)Nc2cc(C)on2)c1 | -20% | 67% | 5% | 0 | 11% | 7%
C=C(CN(C)C)C(=O)c1ccc(C)cc1C | -10% | ? | 18µM* | 7 | . | -5%
O=C1C[C@@H](c2ccc(O)c(O)c2)Oc2cc(O[C@H]3O[C@@H](CO)[C@H](O)[C@@H](O)[C@@H]3O)cc(O)c21 | . | . | . | . | . | 21µM*
Cc1ccc(-c2cc(C(=O)NCc3cnn(C)c3)c3cc(Br)ccc3n2)cc1 | 79µM* | -29% | -15% | 13 | -2% | -7%
CC(=O)NCCNC(=O)c1ccc(CSc2ccc(Cl)cc2)cc1 | -4% | 2% | 5% | 0 | 17% | -3%
O=C1NC(=S)SC1=Cc1ccc(Cl)cc1 | -25% | ? | ? | -51* | . | -12%
Cn1cccc1C(=O)Nc1ccc(Cl)c(S(=O)(=O)N2CCCCC2)c1 | -7% | 7% | ? | -21 | . | -8%
C[C@@H]1NC(=O)[C@H](CCC(N)=O)NC(=O)c2cc([N+](=O)[O-])cc(I)c2NCC[C@@H](C(N)=O)NC1=O | -14% | -2% | -3% | -8 | 20% | 1%
O=C(NNC(=O)c1ccccc1Cl)c1ccccc1Cl | -22% | 27% | -2% | 4 | 89µM* | -1%
C#CCOCCOCCOCCNc1nc(N2CCN(C(=O)[C@H]([C@@H](C)CC)n3cc([C@@H](N)CC(C)C)nn3)CC2)nc(N2CCN(C(=O)[C@H](CCCCN)n3cc([C@@H](N)CC(C)C)nn3)CC2)n1 | -8% | 14µM* | -1% | 29 | 44% | -18%
Cc1cccc(C)c1NC(=O)/C(C#N)=C/c1ccc(-c2ccc(C(=O)O)cc2)o1 | 50µM* | -9% | -20% | ? | ? | ?
CS(=O)(=O)c1ccccc1C(=O)Nc1ccc(-c2nc3ccccc3[nH]2)cc1 | -8% | 12% | -2% | -5 | 19% | -1%
